# CD40 NFkB inh = CD40 pathway inhibition in BL2 cells; BL2 NF-kB luciferase reporter, CD40L-induced, 4 h; inhibition, % at 10 µM; hit rate 0.94% among 83,000; AID 1053188;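 active = mean inhibition of at least 50% with a set share of replicates also reaching that level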;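 also: 0% = neutral control wells and 100% = IKK inhibitor VII at 50 µM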
# * hit, by the source's call; ! = not active in a repeat; [ ] = another dose, or the depositor's remark. This excerpt belongs to a sample that is enriched for hits.
SMILES,CD40 NFkB inh
C[C@@H]1CN([C@@H](C)CO)C(=O)c2c(c3ccccc3n2C)-c2ccccc2CO[C@@H]1CN(C)Cc1ccc(C(F)(F)F)cc1,2.6
CC(=O)N1[C@@H]2c3ccc(C4=CCCCC4)c(=O)n3C[C@H]1[C@H](CO)[C@H]2C(=O)NC1CCC1,2.1
COc1ccc(-c2cc(=O)c3c(C)cc(O)cc3o2)cc1,-60.2
N#C[C@H]1[C@H](c2ccccc2-c2cccc(F)c2)[C@@H](CO)N1C(=O)NC1CCCCC1,15.4[25 µM]
CC(=O)N1[C@@H]2c3cccc(=O)n3C[C@@H]2[C@@H](CO)[C@@H]1C(=O)N[C@H](C)c1ccccc1,-3.4[25 µM]
CS(=O)(=O)c1ccc(C(=O)OCC(=O)NC(=O)C2CCCCC2)cc1[N+](=O)[O-],84.8*
COc1ccc(NC(=O)Nc2ccc3c(c2)C(=O)N([C@H](C)CO)C[C@@H](C)[C@H](CN(C)Cc2ccc(C(F)(F)F)cc2)OCCCC[C@H](C)O3)cc1,0.7
COc1ccc(C(=O)Nc2ccc(C(=O)c3ccccc3)cc2)cc1,-2.9
Cc1ncn(-c2ccc(C(=O)Oc3ccccc3)cn2)n1,37.7*
COc1ccc(C#Cc2ccc3c(c2)O[C@@H](CN(C)C(=O)CN2CCOCC2)[C@H](C)CN([C@H](C)CO)S3(=O)=O)cc1,4.9[25 µM]
Cc1ccccc1S(=O)(=O)N1[C@H](C#N)[C@@H](c2ccc(C#CC3CCCCC3)cc2)[C@@H]1CO,-0.1
CCOC(=O)c1cc2c(ccn2C)n1Cc1ccc(Cl)cc1,9.6
COc1ccc(CN(CCC(c2ccccc2)c2ccc(OC(C)C)cc2)C(=O)CCl)cc1OC (stereo not drawn),44.5*
CC(=O)Nc1ccc2c(c1)CC(=O)N(C)C[C@H](C)[C@@H](CN(C)C(=O)NC(C)C)O2,-2.5
COc1ccc(C#Cc2ccc([C@@H]3[C@H]4CN(C(=O)c5ccncc5)CCCCN4[C@H]3CO)cc2)cc1,-15.7[25 µM]
CC(C)NC(=O)N1[C@H](CO)[C@@H]2c3ccccc3N(C(=O)C3CCCCC3)C[C@@H]21,0.6
COCC(=O)N1[C@H](CO)[C@H](c2ccc(-c3ccccc3OC)cc2)C12CN(C(C)=O)C2,-6.3[25 µM]
C[C@H](CO)N1C[C@H](C)[C@H](CN(C)Cc2ccccc2)OCc2cnnn2CCCC1=O,-2.5
O=C(CN1CCOCC1)N[C@@H]1CC[C@H](CCn2cc(C3CC3)nn2)O[C@@H]1CO,-1.0[25 µM]
O=C(c1cccnc1)N1C[C@@H]2[C@H](c3ccccc31)[C@@H](CO)N2CC1CCCC1,11.9
CCCN1C[C@@H](C)[C@H](OC)CN(C)C(=O)c2cc(NC(=O)NC3CCCC3)ccc2OC[C@@H]1C,-5.7
CN(C)CC(=O)N1[C@@H](C#N)[C@H](c2ccccc2-c2cccc(C(=O)N(C)C)c2)[C@@H]1CO,-15.4[25 µM]
C[C@H](CO)N1C[C@H](C)[C@@H](CN(C)S(=O)(=O)c2ccc(Cl)cc2)OCCCC[C@H](C)Oc2ccc(NC(=O)CCCN(C)C)cc2C1=O,8.7
COc1ccc2c3c(n(C)c2c1)[C@H](CO)N(C(=O)Nc1ccc(F)cc1)CC31CCN(S(=O)(=O)c2cccc(C)c2)CC1,44.4[25 µM]
CO[C@@H]1CN(C)C(=O)c2ccc(NC(=O)C3CCC3)cc2OC[C@@H](C)N(Cc2nccs2)C[C@H]1C,6.1
SMILES,CD40 NFkB inh
O=C(c1ccccc1)N1CCN(C2CCCCCC2)CC1,-3.4
O=C(Nc1cc(F)ccc1F)N1C[C@@H]2[C@H](c3ccccc31)[C@H](CO)N2C(=O)c1ccccc1,1.1[25 µM]
O=C(c1ccc([N+](=O)[O-])o1)N1CCN(c2nc3ccc(F)cc3s2)CC1,31.8*
CCCCCCCCCC[n+]1cccc2c3ccccc3ccc21,93.8*
C=C1CC(Cn2cc(Br)c(=O)[nH]c2=O)(c2ccc(-c3ccccc3)cc2)OC1=O (stereo not drawn),64.3*
COc1ccccc1-c1ccc([C@H]2[C@@H](CO)N[C@@H]2CNC(=O)C2CCC2)cc1,6.5
O=C(NC1CCCC1)c1cc2nc(-c3ccccc3)cc(-c3ccccc3)n2n1,8.7
CCCNC(=O)N1[C@H](CO)[C@H](c2ccccc2-c2cccc(OC)c2)[C@@H]1C#N,36.0[25 µM]
O=C(c1ccccc1F)N1C[C@H]2[C@@H](c3ccccc31)[C@@H](CO)N2C(=O)Nc1ccccc1,-1.4[25 µM]
CC(=O)N(C)C[C@@H]1Oc2ccc(N)cc2CC(=O)N(C)C[C@@H]1C,2.6
CCOC(=O)c1cc2c(ccn2C)n1Cc1ccc(C#N)cc1,54.9*
CCOC(=O)N=S(N)(=O)c1ccccc1 (stereo not drawn),4.4
Cc1cccc[n+]1CCCCCCCCCC[n+]1ccccc1C,9.1
CCCNC(=O)N(C)C[C@H]1[C@H](c2ccccc2)[C@@H](CO)N1C(=O)c1ccccc1,-3.2[25 µM]
O=C(C[C@@H]1C[C@H]2c3cc(NC(=O)Nc4ccc(C(F)(F)F)cc4)ccc3O[C@H]2[C@@H](CO)O1)NCc1cccnc1,-4.2[25 µM]
CCOC(=O)c1c(-c2ccc(C)o2)csc1N,3.4
COc1ccc(NC(=O)Nc2ccc3c(c2)[C@@H]2C[C@@H](CC(=O)NC4CCCC4)O[C@@H](CO)[C@@H]2O3)cc1,2.9
O=C(NCC1CCCCC1)[C@@H]1[C@@H](CO)[C@@H]2Cn3c(cccc3=O)[C@@H]2N1C(=O)CC1CC1,6.2[25 µM]
Cc1noc(C)c1S(=O)(=O)Nc1ccc2c(c1)C(=O)N([C@H](C)CO)C[C@@H](C)[C@H](CN(C)C(=O)Nc1cccc3ccccc13)OCCCC[C@@H](C)O2,75.2*[25 µM]
COc1nnc(-c2ccc(C)c(S(=O)(=O)NCC3CCCO3)c2)c2ccccc12 (stereo not drawn),-0.1
Cc1cc(C(=O)Nc2c(C)n(C)n(-c3ccccc3)c2=O)c(C)o1,5.4
O=C1C(=Cc2ccccc2[N+](=O)[O-])Cc2ccccc21,49.5*
O=C(COC(=O)c1ccco1)Nc1ccc2c(c1)OCCO2,-64.9
C[C@H]1CN([C@@H](C)CO)C(=O)c2cccc(NS(=O)(=O)c3cn(C)cn3)c2O[C@H]1CN(C)Cc1ccc(Oc2ccccc2)cc1,8.3[25 µM]
CSc1nc2c([nH]1)c(=S)n(C)c(=O)n2C,73.8*
SMILES,CD40 NFkB inh
CCc1cccc2sc(N(CCCN3CCOCC3)C(=O)CS(=O)(=O)c3ccccc3)nc12,-1.0
C[C@H]1CN([C@@H](C)CO)C(=O)c2cc(-c3cncnc3)cnc2O[C@@H]1CN(C)CC1CCCC1,-1.3[25 µM]
CCCCCC(=O)N/N=C/c1ccc([N+](=O)[O-])o1,6.7
O=C(N/N=C/c1cccc(O)c1)c1ccc2c(c1)OCCO2,75.1*
C[C@@H]1CN([C@@H](C)CO)C(=O)c2cc(NS(=O)(=O)c3cccs3)ccc2O[C@@H]1CN(C)Cc1ccc(C(=O)O)cc1,1.8[25 µM]
O=C(NC1CCCC1)N1CC(=O)N2[C@H](C1)[C@H](c1ccc(-c3cccc(F)c3)cc1)[C@@H]2CO,4.9
N#Cc1cccc(-c2ccc(C3[C@@H]4CN(S(=O)(=O)c5ccccc5)C[C@H]3N4)cc2)c1 (stereo partly drawn),-5.2
COc1ccc(C#Cc2ccc([C@@H]3[C@H](CO)N4CCCCN(C(=O)c5ccncc5)C[C@@H]34)cc2)cc1,-18.9[25 µM]
COc1ccc(C#Cc2ccc([C@@H]3[C@H](CO)N4CCCCN(C)C[C@@H]34)cc2)cc1,-52.3[25 µM]
CCSc1nc2c([nH]1)c(=O)n(C)c(=S)n2C,0.2
COc1ccc(S(=O)(=O)Nc2ccc3c(c2)C(=O)N([C@H](C)CO)C[C@@H](C)[C@H](CN(C)Cc2ccc(C(F)(F)F)cc2)OCCCC[C@@H](C)O3)cc1,50.2*[25 µM]
COc1ccc(S(=O)(=O)Nc2ccc3c(c2)C(=O)N([C@H](C)CO)C[C@@H](C)[C@@H](CN(C)Cc2ccc(C(F)(F)F)cc2)OCCCC[C@H](C)O3)cc1,57.9*[25 µM]
O=C(CN1C(=O)c2ccccc2S1(=O)=O)Nc1ncccn1,7.4
O=S(=O)(Cc1ccccc1)N1CCCCN2[C@H](CO)[C@H](c3ccc(-c4ccc(F)cc4)cc3)[C@H]2C1,-20.2[25 µM]
C[C@@H]1CN([C@H](C)CO)C(=O)c2c(c3ccccc3n2C)-c2ccccc2CO[C@H]1CN(C)S(=O)(=O)c1ccccc1,19.1
O=C(C1CCOCC1)N1CC(=O)N2[C@H](CO)[C@H](c3ccc(C#CCc4ccccc4)cc3)[C@@H]2C1,-10.7[25 µM]
COc1ccccc1C(=O)NCCC(=O)Nc1ccc(C)cn1,7.9

# Screening results as filed in PubChem.
